Source: PubChem BioAssay (NCI)
About 83,000 compounds went through this panel and 20% of them were active in at least one assay; those are over-represented in the sample as a whole.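 48-hour exposure, single concentration, 96-well plates; percent growth endpoint where 0 means no net growth. Active: below 10.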 The source made the active and inactive calls.

Each compound was assayed on MDA-MB-468 breast (assay: NCI-60 one-dose screen, 48 h (100 = growth as untreated, 0 = no growth, -100 = all killed)). Details: 10 µM unless noted.

Row | SMILES | growth
1 | CCN(CC)CCCNc1c2ccc(Cl)cc2nc2ccc(OC)cc12 | -34.6% (active)
2 | CCn1c(SCC(=O)c2ccc(Br)cc2)nnc1-c1cc2c([nH]c3ccccc32)c(-c2cccc(O)c2)n1 | 83.9% (inactive)
3 | COc1ccc(/C=C/C(=O)c2ccc(NC(=O)CSc3nnc(-c4cc(-c5ccccc5)nc5ccccc45)n3-c3ccccc3)cc2)cc1 | 97.2% (inactive)
